{"source": "paper PMC7819943", "about": "“Rice protein-binding microarrays: a tool to detect cis-acting elements near promoter regions in rice”", "note": "Whole data set: some 68,000 sequences, median “fluorescence intensity (a.u.)” near 9,100, cut for the highest 2% near 16,000. This is one part of a sample in which the highest values are shown more often than they occur."}
{"biological_target": "OsWRKY34 (Oryza sativa, UniProt Q0JBA9 1-250)", "sequence (Q0JBA9 entry or part of it)": "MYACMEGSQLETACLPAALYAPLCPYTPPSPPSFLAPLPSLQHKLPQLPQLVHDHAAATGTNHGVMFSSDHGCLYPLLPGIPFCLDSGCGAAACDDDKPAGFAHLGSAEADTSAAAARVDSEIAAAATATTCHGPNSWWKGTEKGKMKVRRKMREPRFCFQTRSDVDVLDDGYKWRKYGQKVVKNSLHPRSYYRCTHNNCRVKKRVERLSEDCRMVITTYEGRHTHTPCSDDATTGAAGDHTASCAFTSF", "experiment": "protein-binding microarray (RPBM); PBS, 2% BSA, 51.3 ng/ul salmon testes DNA, 50 uM zinc acetate, 200 nM TF, 25 C, 1 h; high values mean tight binding", "settings": "protein: recombinant; tags: N-terminal polyhistidine and DsRed monomer fusion (pET32a); label: CyDye5-dUTP incorporated in the synthesized complementary strand; 3' TTTTT single-stranded linker to array surface; dsDNA, one strand shown", "how_it_was_run": "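Transcription factors were made in E. coli BL21-CodonPlus as N-terminal fusions to a polyhistidine tag and DsRed, then purified on Ni–NTA. After primer extension with Cy5-dUTP and blocking with 2% BSA, a custom Agilent array was exposed for 1 h at 25 °C to 200 nM protein in PBS, 2% BSA, salmon testes DNA and 50 µM zinc acetate. Washed arrays were scanned on an Axon 4000B, and the binding signal is per-feature fluorescence intensity in arbitrary units.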"}
{"sequence": "GGTTATTATATCTACAAAATTCTTGCACACCTCAGCAATGCGGAGTCACCTAGTGCAG", "binding signal": "8090 fluorescence intensity (a.u.)"}
{"sequence": "TGGCTTGGTCCGCTAGTTCCTAACATCATGACAGTATTTTCGGAGTCACCTAGTGCAG", "binding signal": "8280 fluorescence intensity (a.u.)"}
{"sequence": "ATTTCTTTTTGTTGTGTTATCGTGTTGTTTCGTCACTAGTCGGAGTCACCTAGTGCAG", "binding signal": "19600 fluorescence intensity (a.u.)"}
{"sequence": "ACTGTCCACTCACTTTTTCTTCACCCAGGAGACGAAATTTCGGAGTCACCTAGTGCAG", "binding signal": "11200 fluorescence intensity (a.u.)"}
{"sequence": "GAACCTGTCTACATCGGCCGTGTCTCGTGCACTTGCTCTCCGGAGTCACCTAGTGCAG", "binding signal": "10700 fluorescence intensity (a.u.)"}
{"sequence": "AATGGGTGTTTTTTTAGTTGTTGTGTGTGTTTGGACGATTCGGAGTCACCTAGTGCAG", "binding signal": "10400 fluorescence intensity (a.u.)"}
{"sequence": "TGAGGGCTGCTGTGCTATTCTTCCTGGACATCTCTGGGTCCGGAGTCACCTAGTGCAG", "binding signal": "8650 fluorescence intensity (a.u.)"}
{"sequence": "GCCCGCGCCGTCTACCAGGACGCCGACGTCTACCTCCTCGCGGAGTCACCTAGTGCAG", "binding signal": "8470 fluorescence intensity (a.u.)"}
{"sequence": "TGATACCGTTGACTTTTCACATAACTTGGTCGTTCGTTTTCGGAGTCACCTAGTGCAG", "binding signal": "34100 fluorescence intensity (a.u.)"}
{"sequence": "GCGAGTGAGGAGGGGCGGCGCGCGGTGGCCGGCGGGTGAGCGGAGTCACCTAGTGCAG", "binding signal": "8070 fluorescence intensity (a.u.)"}
{"sequence": "GAGGAGGTGGTGGCGCGGCGTTCTTGGGGCTGGAGAGGGTCGGAGTCACCTAGTGCAG", "binding signal": "8790 fluorescence intensity (a.u.)"}
{"sequence": "TACCTGTTTGTTTTTAAGTTCAGATATTATATTACGTAACCGGAGTCACCTAGTGCAG", "binding signal": "8930 fluorescence intensity (a.u.)"}
{"sequence": "TTTAATATATAACACCGTTGACTTTTTATCAAACGTTTGACGGAGTCACCTAGTGCAG", "binding signal": "23400 fluorescence intensity (a.u.)"}
{"sequence": "CCGGTCCTTCACCCACTTCAGCTTCACGTTCACCAGCGTCCGGAGTCACCTAGTGCAG", "binding signal": "10200 fluorescence intensity (a.u.)"}
{"sequence": "ACACTCAAACGACACTTCACGCATCTCTCCTGAAATCTTGCGGAGTCACCTAGTGCAG", "binding signal": "8780 fluorescence intensity (a.u.)"}
{"sequence": "CTTCTATTTTCTTTCTGCTCTTCTCTTCTCTTGTCTACTTCGGAGTCACCTAGTGCAG", "binding signal": "10300 fluorescence intensity (a.u.)"}
{"sequence": "ACACCTTCAATCGCTCTCTCATGAATTAACCGAACAAGACCGGAGTCACCTAGTGCAG", "binding signal": "9340 fluorescence intensity (a.u.)"}
{"sequence": "TTTTTTCTCACATGTTTGACCATTCGTCTTATTCAAAAAACGGAGTCACCTAGTGCAG", "binding signal": "8550 fluorescence intensity (a.u.)"}
{"sequence": "ACCTATCTTTCTCTATTTTTTATTTTTTTAGCGAAACACACGGAGTCACCTAGTGCAG", "binding signal": "9780 fluorescence intensity (a.u.)"}
{"sequence": "TCCTCCGAATCCCAATCTCTCGCAGTTCGTTCGAGGAGCTCGGAGTCACCTAGTGCAG", "binding signal": "8540 fluorescence intensity (a.u.)"}
{"sequence": "GTTGTTTGGTTGCGTGAGGAGAGGAGGAGGAGGAGGAGGACGGAGTCACCTAGTGCAG", "binding signal": "8200 fluorescence intensity (a.u.)"}
{"sequence": "CTACCAACCTGTTCATCATGGCCCGACTCCATTCATGTCACGGAGTCACCTAGTGCAG", "binding signal": "10300 fluorescence intensity (a.u.)"}
{"sequence": "CCAATTTTTTTTTCTCCTTTTGCTTTTTTTCATCAAGAACCGGAGTCACCTAGTGCAG", "binding signal": "8740 fluorescence intensity (a.u.)"}
{"sequence": "TAACATTGATTGTTATGTCACTTGTCTGTGGATCAACTCTCGGAGTCACCTAGTGCAG", "binding signal": "9060 fluorescence intensity (a.u.)"}
{"sequence": "ACGGCATCAAATCTCTGTTTGTACATGTGCCCCTGTTCTTCGGAGTCACCTAGTGCAG", "binding signal": "9440 fluorescence intensity (a.u.)"}
{"sequence": "AGAGCGGGTGGGAGGCGAAGTAGACAGGGGCGGGGCGCATCGGAGTCACCTAGTGCAG", "binding signal": "15700 fluorescence intensity (a.u.)"}
{"sequence": "GATCCTCTGTTTTATCTACGCGTTCCTATCAAATTCCTTTCGGAGTCACCTAGTGCAG", "binding signal": "16800 fluorescence intensity (a.u.)"}
{"sequence": "GACTATGCGCGCTATATAAAGGATCACATTATCTCATACTCGGAGTCACCTAGTGCAG", "binding signal": "8930 fluorescence intensity (a.u.)"}
{"sequence": "GAAGTGATGAATATATTAAACTGGTTTGGCTATTATTTCCCGGAGTCACCTAGTGCAG", "binding signal": "8360 fluorescence intensity (a.u.)"}
{"sequence": "CTTCGTGTTCGTCGTGGTCTCTTGTTTCTTCTTCTTCTTCCGGAGTCACCTAGTGCAG", "binding signal": "22000 fluorescence intensity (a.u.)"}
{"sequence": "CCTGTCATGGAGGATGTTTCCTGAAGTTTCAGAGCTGTATCGGAGTCACCTAGTGCAG", "binding signal": "8310 fluorescence intensity (a.u.)"}
{"sequence": "TATTACTCCCTTCGTATTTTAATGTATGACGCCGTTGACTCGGAGTCACCTAGTGCAG", "binding signal": "8820 fluorescence intensity (a.u.)"}
{"sequence": "GAGAGCTTTGCGGCGGGCATGCGGGTGGGGATTCACCGCGCGGAGTCACCTAGTGCAG", "binding signal": "10600 fluorescence intensity (a.u.)"}
{"sequence": "CCCATTATTTTTTATACCTTTATTTATCTTCTGTGTTTTTCGGAGTCACCTAGTGCAG", "binding signal": "13500 fluorescence intensity (a.u.)"}
{"sequence": "CGGGCTCTGGTTTTACCGAATAAATGCTCTGGGCCTAATACGGAGTCACCTAGTGCAG", "binding signal": "8020 fluorescence intensity (a.u.)"}
{"sequence": "TTCCCCACCACCACCAACCCAGACCGGCCGCGGCCTATATCGGAGTCACCTAGTGCAG", "binding signal": "8270 fluorescence intensity (a.u.)"}
{"sequence": "TGCTTTCGTTGGGTTGGGGAAGGGGAGGCGTCGCTTGGTCCGGAGTCACCTAGTGCAG", "binding signal": "17100 fluorescence intensity (a.u.)"}
{"sequence": "TCGTTGGTGGGTAGGTGGTGGAGATGGTGGTGGCGGCGGGCGGAGTCACCTAGTGCAG", "binding signal": "15600 fluorescence intensity (a.u.)"}
{"sequence": "CTCTCGCGCGAGATGTCCGTGACTCTCTTTTCGTTTACACCGGAGTCACCTAGTGCAG", "binding signal": "8420 fluorescence intensity (a.u.)"}
{"sequence": "CAAATTTGGTATTTCTCTCTGCTCACTCCATCCCTCAACTCGGAGTCACCTAGTGCAG", "binding signal": "8830 fluorescence intensity (a.u.)"}
{"sequence": "ACATCTTATTTCCCTGGGTGGGGAGATTCTAGTTAAAATTCGGAGTCACCTAGTGCAG", "binding signal": "19000 fluorescence intensity (a.u.)"}
{"sequence": "TGGGTGGTGTTGGTTTTGCATGGTAGACGCGGGGTCCGATCGGAGTCACCTAGTGCAG", "binding signal": "18400 fluorescence intensity (a.u.)"}
{"sequence": "ACGCTTACAACATGCGCATACACGCACACCCAATCCTATGCGGAGTCACCTAGTGCAG", "binding signal": "11000 fluorescence intensity (a.u.)"}
{"sequence": "CGTTGACTTTTTTAAATATATAATTATTAATTTTTTTTCTCGGAGTCACCTAGTGCAG", "binding signal": "23900 fluorescence intensity (a.u.)"}
{"sequence": "GAGGGGAGGGAGAGGTCGGAGATGGTTACCGGTGGGGAAGCGGAGTCACCTAGTGCAG", "binding signal": "12300 fluorescence intensity (a.u.)"}
{"sequence": "CTCTGTTGGTTTCTTGCGGTTTTGATTATTTGTTTGTGGTCGGAGTCACCTAGTGCAG", "binding signal": "11900 fluorescence intensity (a.u.)"}
{"sequence": "ATCTCTGATCCGTCCAGTTGACCCAAAGCTAGAGTCTTTCCGGAGTCACCTAGTGCAG", "binding signal": "10700 fluorescence intensity (a.u.)"}
